Screening results deposited in PubChem by National Center for Advancing Translational Sciences (NCATS).
D1 ag – activates the human D1 dopamine receptor. P21728. activation, % at 2 µM. 360,000 compounds, 1% hits. HEK293 T-REx D1 cells, calcium flux, agonist mode; in the data active means activation above about 30%; further: 0% is about no effect
Target sequence (P21728 whole entry, looked up): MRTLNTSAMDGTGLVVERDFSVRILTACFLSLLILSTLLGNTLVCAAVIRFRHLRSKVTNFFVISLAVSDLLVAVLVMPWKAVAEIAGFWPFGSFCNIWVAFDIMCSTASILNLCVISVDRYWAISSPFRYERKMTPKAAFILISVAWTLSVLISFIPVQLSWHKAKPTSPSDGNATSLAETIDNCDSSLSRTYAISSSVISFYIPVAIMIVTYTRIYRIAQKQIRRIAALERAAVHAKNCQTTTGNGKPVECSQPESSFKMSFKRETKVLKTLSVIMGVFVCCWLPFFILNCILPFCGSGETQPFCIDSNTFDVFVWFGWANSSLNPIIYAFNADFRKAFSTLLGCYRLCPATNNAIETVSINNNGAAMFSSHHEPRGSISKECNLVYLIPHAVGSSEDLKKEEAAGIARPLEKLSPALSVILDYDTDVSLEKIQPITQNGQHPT
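Agonism was scored from calcium flux recorded over 180 s (1 read/s) after pintool compound addition, following a 10-cycle baseline. Cells were inducible force-coupled HEK293 TREx D1, plated overnight at 30 C and loaded with no-wash calcium dye.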
D3 ag – D3 dopamine receptor (human) agonism. D3R DiscoveRx beta-arrestin cells, luminescence, 90 min. max activation, %. 410,000 compounds, 0.58% hits; in the data active means max activation above about 30%; further: 0% is about no effect
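Agonist-mode cell screen: cells plated at 1500/well and incubated overnight at 37 °C, then exposed to library compounds for 90 min at 37 °C. Detection reagent was added for 30–60 min at room temperature, and luminescence was read.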
D1 antag – antagonists of human D1 dopamine receptor; activity change, negative = inhibition, % at 10 µM; HEK293 TREx D1 cells, calcium flux, dopamine EC80; stronger effect = lower value; 360,000 compounds, 3.2% hits; in the data active means activity change below about -30%; further: on the % scale 0 is the no-effect control and ±100 the full control effect
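Compound effects on dopamine-evoked calcium signalling were measured in tetracycline-induced HEK293 Trex D1 cells. Dopamine at EC80 followed a 180 s compound pre-read, and fluorescence was tracked kinetically for 180 s more.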
DRD3 antagonist – blocks the human D3 dopamine receptor | 360,000 compounds, 2.5% hits | max response, negative = inhibition, % | D3R cells, DiscoveRx beta-arrestin luminescence, antagonist mode; stronger effect = lower value | P35462; in the data active means max response below about -50%; inconclusive means no clear call, values can overlap the other calls; further: on the % scale 0 is the no-effect control and ±100 the full control effect
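Cells expressing the human receptor were seeded at 1500 cells/well, incubated overnight at 37 degrees C in 5% CO2, then exposed to library compounds with dopamine controls for 90 minutes at 37 degrees C before luminescent detection.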
D1 PAM – enhances dopamine response at the human D1 receptor | P21728 | HEK293 TREx D1 cells, calcium flux, dopamine EC20 potentiation | potentiation, % at 10 µM | 360,000 compounds, 0.036% hits | AID 504651; in the data active means potentiation above about 30%; further: 0% is about no effect
* marks the source's active call; other numbers are inactive results; ? = inconclusive; . = no result shown. The list is not random: actives were taken first. Their share in the collection is about 6%.

SMILES	D1 ag	D3 ag	D1 antag	DRD3 antagonist	D1 PAM
Cc1cc(C(=O)Nc2cccc(F)c2)c2c(C)nn(-c3cccc(Cl)c3C)c2n1	8	25	-39*	.	-8
CCN(Cc1ccccc1)C(=O)c1ccc(C(=O)N(CC)Cc2ccccc2)cc1	4	-9	-62*	-19	1
O=C(C[C@@H]1CC[C@H](NC(=O)c2ccc3c(c2)OCO3)[C@@H](CO)O1)NCc1ccc(F)cc1	.	7	.	4	.
Cc1ccc(SCC(=O)Nc2ccc(N3CCN(C)CC3)c(F)c2)c(C)c1	4	-3	-25	-98*	.
CCOC(=O)N1CCN(Cc2cc(Cl)c3cccnc3c2O)CC1	11	-11	3	-55*	-2
CCCn1c(=O)c(C(=O)NNC(=O)c2ccc(Cl)cc2Cl)c(O)c2ccccc21	41*	1	-13	1	-6
O=C1N/C(=C\c2ccc(O)cc2)C(=O)c2ccccc21	32*	0	4	24	1
COc1ccccc1N1CCN(C(=O)CN2C(=O)C3CCCCC3C2=O)CC1 (stereo unspecified)	1	0	-5	-16	0
O=C(Cc1csc(Nc2nc(=S)[nH]c3ccccc23)n1)NCCCN1CCN(c2ccccc2F)CC1	0	4	-86*	-69*	-17
C/C(=N\Nc1nc2ccccc2s1)c1ccc(Br)s1	2	4	4	18	3
COc1ccc(CNCCCSc2ncccn2)c(OC)c1	5	-4	-5	-14	-4
CCc1ccccc1NC(=O)Cn1c(=O)n(-c2ccc(C)cc2)c(=O)c2cc(OC)c(OC)cc21	3	-12	-14	.	-1
C=CCNCCCCOc1cccc(Br)c1	32*	-17	-4	-62*	-1
Cc1ccc(S(=O)(=O)CCC(=O)OC(C)C(=O)NC2CCCCC2C)cc1 (stereo unspecified)	2	-4	-42*	-10	-1
O=C(OCn1ncc(Cl)c(Cl)c1=O)c1cccc(C(F)(F)F)c1	17	-6	-36*	-71*	-9
C=CCNCCOCCOc1ccc(Cl)cc1C(C)(C)C	17	-20	6	-58*	-2
COCC(COS(N)(=O)=O)Cc1ccccc1 (stereo unspecified)	0	4	0	-3	-5
Oc1c(Br)cc(Br)cc1/C=N/c1nccs1	3	-23	-11	-55*	-9
COc1ccc(/C=N/Nc2ncc(-c3ccccc3)cn2)c(OC)c1	3	-6	-6	-16	-4
O=C(NCc1ccccc1)c1ccc(Cl)cc1	2	-5	-2	9	-1
CCCNC(=O)C1CC(=O)N(c2ccc(OCc3ccc(F)cc3)cc2)C1 (stereo unspecified)	12	9	-36*	3	-8
O=C(NC(=S)Nc1cccc(O)c1)c1cncc(Br)c1	.	-2	.	-21	.
CC(=O)c1ccc(NC(=O)c2ccc3c(=O)n4c(nc3c2)CCCCC4)cc1	10	-9	-45*	-10	-4
Cc1ccc(-c2nnn(CC(=O)NC3CC4CCC3C4)n2)cc1 (stereo unspecified)	3	2	-7	21	4
CCCN(CCC)CC(O)Cn1cc(/C=C/C(=O)c2ccc(OCC)cc2)c2ccccc21 (stereo unspecified)	69*	-8	-32*	.	0
SMILES	D1 ag	D3 ag	D1 antag	DRD3 antagonist	D1 PAM
Cn1ncc(C#N)c1NC(=O)C1CC(c2ccc(Cl)c(Cl)c2)=NO1 (stereo unspecified)	14	3	-25	-2	-3
C=C1[C@H](C)CN[C@H]1CCO	.	4	.	-5	.
COc1ccc2c(c1)CC(C(=O)NCCCN1CCN(c3ccc(F)cc3)CC1)CO2 (stereo unspecified)	13	-16	11	.	-2
O=C(CCCCCn1c(=O)[nH]c2ccccc2c1=O)NCc1cccc(Cl)c1	-2	-5	-12	.	-3
COc1ccccc1CNS(=O)(=O)c1ccc(-c2cc(C(F)(F)F)on2)s1	33*	-13	-3	.	-2
O=C(Nc1ccc(Cl)cc1)Nc1ccccc1CC[N+](=O)[O-]	35*	-1	-39*	13	-8
CC(=O)NC12CC3CC(C1)CC(C(=O)N1CCN(S(=O)(=O)c4cccc([N+](=O)[O-])c4)CC1)(C3)C2	.	-5	.	-13	.
O=C1C=C(c2ccc3c(c2)oc2ccccc23)C[C@@H](c2ccc3c(c2)OCO3)C1	0	-11	-33*	8	0
Cc1cccc(-c2nc3c(cnn3-c3ccccc3)c(=O)n2-c2cccc(Cl)c2)c1	5	-14	-1	.	0
Cc1ccnc(N2C3CCC2CC(O)(c2ccccc2)C3)n1 (stereo unspecified)	1	4	10	-7	-2
Cc1ccsc1C(=O)C1CCCN(Cc2cc(F)ccc2-n2cccn2)C1 (stereo unspecified)	1	-18	-18	-62*	-4
O=C(NC(=S)Nc1ccc(CN2CCOCC2)cc1)c1ccc([N+](=O)[O-])cc1Cl	8	-16	2	-78*	-3
COc1cccc2cc(C(=O)Nc3ccc(CC(=O)O)cc3)c(=O)oc12	0	3	17	.	-1
Cc1nc2ccc([N+](=O)[O-])cc2c(=O)n1Cc1ccc(F)cc1	7	7	-32*	8	-5
O=C(CN1CCCc2ccccc21)N1CCc2ccccc21	0	-13	18	-1	-2
Cc1cccc(NC(=O)COc2cccc3c2CCN(C)C3=O)c1	12	1	8	36	-4
O=[N+]([O-])c1ccc(N2CCN(c3ccc([N+](=O)[O-])cc3CO)CC2)c(CO)c1	10	-2	-20	-1	-5
CCCCn1c(N)c(N(CCOC)C(=O)c2ccc(N3CCCC3)c([N+](=O)[O-])c2)c(=O)[nH]c1=O	1	-5	2	22	-5
Cc1[nH]c2ccccc2c1SCC(=O)N1CCC(C)CC1	0	3	-49*	16	-3
COc1ccc(CN2C(=O)CSCC2(C)C(=O)Nc2ccc3c(c2)OCCO3)cc1 (stereo unspecified)	.	-4	.	-11	.
CCCCn1c(N)c(N(CC(C)C)C(=O)Cn2c(=O)cnc3ccccc32)c(=O)[nH]c1=O	5	-6	-2	2	-1
CCCCCC[N+](C)(C)CC/C=C1/c2ccccc2Sc2ccc(Cl)cc21	0	-10	-38*	-105*	-3
CCn1c2ccccc2c2cc(NC(=O)c3ccc(Br)o3)ccc21	6	-4	-12	9	0
COc1ccc(C(=O)NC(=S)N(C)C2CCCCC2)cc1	0	-8	-46*	-19	-3
Cc1cc(C(C)(C)C)c(O)c(C)c1CC1=NCCN1	0	-44	8	-98*	4
Cc1cccc(N(C(=O)c2snc(C(N)=O)c2N)C(C(=O)NCC2CCCO2)c2ccc(N(C)C)cc2)c1C (stereo unspecified)	4	-16	3	27	3
CC(=O)N1c2ccccc2CC1C(=O)N1CCN(c2cccc(C)c2C)CC1 (stereo unspecified)	4	1	2	.	0
CC1CC(C)CN(S(=O)(=O)c2ccc(C(=O)Nc3nnc(-c4cccs4)o3)cc2)C1 (stereo unspecified)	25	2	-27	6	-3
CCc1ccc(CN(Cc2ccco2)C(=O)COc2ccccc2Cl)cc1	20	8	0	.	-2
